Molecules are shown by their SMILES. In all, about 330,000 compounds went through this assay and about 2,800 (0.85%) were called active. This is one part of a sample in which actives are shown more often than they occur.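 Rule for the calls: active = mean inhibition across replicates of 60% or more, whatever share of single replicates reaches that level; inconclusive = some that reach 60%, reason not given; inactive = mean inhibition across replicates below 60%.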

This assay is described as follows: inhibitors of MITF-dependent TRPM1 promoter reporter, primary screen, cell-based, SK-MEL-5, single point, luciferase (AID 488899). Particulars: SK-MEL-5 TRPM1 promoter luciferase, 24 h; at 12.5 µM; stronger effect = higher value.
In the case of `COc1ccc(NC(=O)C(=O)NCC(=O)Nc2cccc(C(F)(F)F)c2)cc1`, the inhibition was 3.29% (inactive).
Turning to `Cc1ccc(C(=O)NC(=S)Nc2ccc3[nH]c(=O)[nH]c3c2)cc1C`, the inhibition was 3.06% (inactive).
Consider `Cc1cc(C)nc(S/C=C/C(=O)c2ccccc2)n1`, for which the inhibition is 80.6% (active).
With `N#Cc1cc([N+](=O)[O-])ccc1Oc1cccc(/C=N/NC(=O)c2ccc(Cl)cc2)c1`, the inhibition was 4.52% (inactive).
For the molecule `COc1cccc2sc3cc(NCC[C@@H]4CCCN4C)ccc3c(=O)c12`, the inhibition was -35.6% (inactive).
As for `Cc1ccccc1-c1n[nH]c(=S)n1/N=C/c1ccc(-c2ccccc2Br)o1`, the inhibition was 10.7% (inactive).
As for `CCN(CC)C(=O)CN(c1cccc([N+](=O)[O-])c1)S(=O)(=O)c1ccccc1`, the inhibition was -4.33% (inactive).
Turning to `CC(=O)N1CCc2ccc(N)cc21`, the inhibition was 6.31% (inactive).
As for `COc1ccc(Cc2n[nH]c(=S)n2NC(=O)Nc2ccc(C)cc2)cc1`, the inhibition is -46.7% (inactive).
Consider `COc1ccc(Cc2nnc(N/N=C/c3ccccc3O)[nH]c2=O)cc1OC`, for which the inhibition was 64% (active).
For `Cc1ccc(CN2CCN(c3ncccn3)CC2)c(C)c1`, the inhibition was 4.53% (inactive).
Turning to `Nc1ccc(-n2nncc2-c2ccco2)cc1`, the inhibition is -11.2% (inactive).
For `CC(=O)Nc1ccc(NC(=O)C(C)OC(=O)c2ccccc2C(=O)c2ccc(Cl)c([N+](=O)[O-])c2)cc1` (stereo not given) the value was 75.9% (active).
In the case of `COC(=O)c1sccc1NC(=S)Nc1ccc(C)cc1`, the inhibition was -74.3% (inactive).
Turning to `Cc1c(NC(=O)CSc2cccc3cccnc23)c(=O)n(-c2ccccc2)n1C`, the inhibition was 35.6% (inactive).
On to `CN(CC(=O)O)C(=O)c1ccccc1`, for which the inhibition is -4.07% (inactive).
With `COc1cccc(Oc2ccc(N)cc2)c1`, the inhibition is -4.14% (inactive).
For `Cc1cccc(NC(=O)c2nc[nH]c2C(=O)NCC(=O)OCc2ccccc2)c1` the value was -4.1% (inactive).
Regarding `Cc1cccc(-n2ncc(C#N)c2-n2cccc2)c1`, the inhibition is 3.18% (inactive).
`CC(C)(c1ccccc1)c1ccc(OCCN)cc1`: the inhibition was -6.11% (inactive).
For `O=C(c1ccccc1)N1CCN(c2ccc([N+](=O)[O-])c(NCc3ccco3)c2)CC1` the value was 5.6% (inactive).
In the case of `CCOC(=O)C1CCCN(C(=O)/C=C/c2ccc(OC)cc2)C1` (stereo not given), the inhibition was -11.1% (inactive).
For the molecule `CC1CN(C(=O)CCC(=O)NCCCN2CCC(Cc3ccccc3)CC2)c2cc(Cl)ccc2O1` (stereo not given), the inhibition was 81.8% (active).
Turning to `COc1cccc(CC(=NO)c2cccc(OC)c2)c1`, the inhibition was -0.084% (inactive).
As for `COc1cc2c(cc1OC)CN(CC(=O)Nc1ccc(F)cc1)CC2`, the inhibition is 4.57% (inactive).
Take `COc1ccc(C(=O)Nc2ccccc2C(=O)N2CCN(c3ccccc3)CC2)cc1`: the inhibition is -1.5% (inactive).
For `NC(=O)C1(N2CCCCC2)CCN(C(=O)c2ccc(C#Cc3ccccc3)o2)CC1`, the inhibition was 10.7% (inactive).
For `CCOc1ccc(NC(=O)CCC(=O)NNC(=O)NC2CCCCC2)cc1`, the inhibition is -2.59% (inactive).
For `O=C(CN1CCN(S(=O)(=O)c2ccc(Br)cc2)CC1)Nc1ccccc1C(=O)c1ccccc1` the value was -0.0235% (inactive).
In the case of `CCOC(=O)c1c(C)nc(-c2ccccc2)nc1NC(=O)C(C)C`, the inhibition is -26.2% (inactive).
In the case of `CC(=O)N1CC[n+]2c(-c3ccc([N+](=O)[O-])cc3)csc21` it was -4.65% (inactive); in that of `CN(C)Cc1c(C(=O)N/N=C/c2ccccc2OCc2ccc(F)cc2)nnn1-c1nonc1N`, -15.2% (inactive); in that of `CCOC(=O)C(CO)NC(=O)C1(NC(C)=O)CCCC1` (stereo not given), -14.8% (inactive).
For the molecule `CCN1/C(=C\c2ccc3ccccc3[n+]2CC)Sc2cc(C)ccc21`, the inhibition was 104% (active).
For `CC1C(C)N(C(=O)CCl)c2ccccc2N1C(=O)CCl` (stereo not given) the value was 91.3% (active); for `CCOC(=O)c1c(S(=O)(=O)NCC(=O)Nc2ccc(C)cc2)c(C)n(C)c1C`, 7.89% (inactive).
In the case of `COc1ccccc1OCCNc1cc(N2CCOCC2)ccc1[N+](=O)[O-]`, the inhibition was -28% (inactive).
Consider `COc1ccc(-n2nc3c(N4CCC(C(=O)NCc5ccccc5)CC4)nnc(C)c3c2C)cc1`, for which the inhibition was 40.6% (inactive).
For `Cc1cc(NC(=O)CN2CCCC(C)C2)n(-c2nc3ccccc3s2)n1` (stereo not given), the inhibition is 1.1% (inactive).
As to `CC(C)(CCl)C(=O)Nc1ccc(Sc2ccc(F)cc2)cc1`, the inhibition is -9.91% (inactive).
In the case of `CC(C)(C)OC(=O)C[C@@H]1C/C=C\C[C@@H](CC(=O)N[C@H](CO)Cc2ccccc2)C(=O)NC[C@@H](c2ccccc2)OC1=O` it was 1.12% (inactive).
Regarding `COc1ccc(C(C[N+](=O)[O-])n2nc(C)cc2C)cc1` (stereo not given), the inhibition is 27.2% (inactive).
`C=CCc1cccc2cc(C(=O)NC3CCCC3)c(=O)oc12`: the inhibition was -16% (inactive).
Consider `CCN1CCN(C(=O)CSc2ccc(C)cc2)CC1`, for which the inhibition was -21.2% (inactive).
As to `O=C(N/N=C\c1ccc(Br)cc1)c1ccc(Cn2cccn2)o1`, the inhibition was -24.2% (inactive).
For `COc1ccc2nc(N3CCN(C(=O)c4ccc([N+](=O)[O-])o4)CC3)sc2c1`, the inhibition was 67.3% (active).
With `C=CCn1c(CNS(=O)(=O)c2ccc(Br)cc2)nnc1SC`, the inhibition was -0.805% (inactive).
Consider `CCn1c(/C=C/c2ccc([N+](=O)[O-])o2)nc2ccccc2c1=O`, for which the inhibition was 75.9% (active).
In the case of `COC(=O)C(C)Oc1ccc2c(c1)O/C(=C\c1cccc(Br)c1)C2=O` (stereo not given) it was -3.21% (inactive); in that of `COc1ccc([N+](=O)[O-])cc1N(CC(O)Cn1nnc2ccccc21)S(=O)(=O)c1ccc(C)cc1` (stereo not given), -0.297% (inactive); in that of `CN(C)CCNC(=O)Nc1cccc(Cl)c1Cl`, 5.71% (inactive).
In the case of `CC(C)c1ccc(Cc2nnc(NCCCO)[nH]c2=O)cc1` it was -0.574% (inactive); in that of `O=C(Cn1ccc2cc(S(=O)(=O)N3CCCC3)ccc21)NCc1ccccc1`, -7.14% (inactive); in that of `CCOc1ccc(N(C)S(=O)(=O)c2cnc[nH]2)cc1`, 6.77% (inactive).
Take `Cc1coc2c(O)cc3c(c12)OC1(N2CCCCC2)C(=O)NCCCC31` (stereo not given): the inhibition was 77.4% (active).

Broadly, the inhibition is the relative decrease from the control value, in per cent.

These data come from PubChem BioAssay AID488899 (Broad Institute, 2010).
